# Compound activity: PubChem BioAssay, National Center for Advancing Translational Sciences (NCATS)
# Six1-Eya2 inh = Six1/Eya2 interaction inhibition; AlphaScreen GST-Six1/His-Eya2 binding, biochemical; active compounds read low; AID 651725; actives 0.56% (n = 360,000); activity change, % (concentration not given with the values); in the data active = activity change below about -65%; inconclusive = mostly about -30% to -63%; also: % is scaled to controls: 0 for no effect and ±100 for the full control effect
#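 GST-Six1 + His-Eya2 (5X stock: 250/500 nM); Tris pH 8.0, 300 mM NaCl, 0.05% BSA, 0.02% Tween 20; GSH donor/Ni acceptor beads; 1 h 37 °C dark; AlphaScreen readout.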
# CtBP-E1A blk = blocks the CtBP interaction with E1A | AlphaScreen GST-E1A/His-CtBP binding, 1536-well; active compounds read low | activity change, % (no concentration beside the values) | actives 0.49% (n = 340,000) | AID 651724; in the data active = activity change below about -65%; inconclusive = mostly about -30% to -63%; also: % is scaled to controls: 0 for no effect and ±100 for the full control effect
#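 GST-E1A and His-tagged CtBP (125 nM each as 5X stock) were preincubated with pin-transferred compound for 2 h at 37 °C in the dark, then glutathione donor and nickel acceptor beads were added for 1 h before AlphaScreen reading.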
# Glioma ERSR ind = inducers of ER stress response in human glioma cells | U87-MG GRP78 promoter luciferase reporter, 16 h | Potency, µM, for inactives: at the top dose activation, most hits filed as activators | actives 0.02% (n = 420,000) | AID 602332; also: potency is read from the fitted curve at half-maximal effect; series mostly up to about 76 µM; % of control where 0% means no effect; nearly all actives have a fitted effect of over 35% in size
#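 Stably transfected U87-MG glioma cells carrying a GRP78-based luciferase sensor; 16 h compound incubation. Luminescence end-point read 10 min after Bright-Glo addition at room temperature.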
# Eya2 inh = inhibitors of human Eya2 phosphatase activity; O00167; recombinant Eya2, OMFP fluorescence dephosphorylation (OMFP is methylfluorescein phosphate); Potency, µM (titrated, usually from 76.9 µM), for inactives: top-dose activity, negative = inhibition, actives largely listed as inhibitors; actives 0.006% (n = 330,000); AID 488837; also: potency is read from the fitted curve at half-maximal effect; % is scaled to controls: 0 for no effect and ±100 for the full control effect
# Target sequence (O00167 whole entry, looked up): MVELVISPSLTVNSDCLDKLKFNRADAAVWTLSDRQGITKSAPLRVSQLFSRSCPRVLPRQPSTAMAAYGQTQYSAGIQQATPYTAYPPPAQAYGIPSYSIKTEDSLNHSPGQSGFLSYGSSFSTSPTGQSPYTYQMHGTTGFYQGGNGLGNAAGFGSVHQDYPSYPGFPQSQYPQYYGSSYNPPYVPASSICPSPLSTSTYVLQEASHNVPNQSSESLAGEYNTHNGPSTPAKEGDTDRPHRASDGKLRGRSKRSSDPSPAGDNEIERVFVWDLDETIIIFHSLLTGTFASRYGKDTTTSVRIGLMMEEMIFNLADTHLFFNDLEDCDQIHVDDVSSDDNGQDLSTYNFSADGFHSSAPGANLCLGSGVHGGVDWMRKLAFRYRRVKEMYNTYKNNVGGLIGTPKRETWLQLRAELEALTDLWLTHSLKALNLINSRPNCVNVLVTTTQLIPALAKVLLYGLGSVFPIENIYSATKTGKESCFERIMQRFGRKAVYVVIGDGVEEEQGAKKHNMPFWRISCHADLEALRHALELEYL
#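 Eya2 protein (added as 0.2 uM solution) was preincubated with compound for 10 min at ambient temperature in 50 mM HEPES pH 7.5, 50 mM NaCl, 5 uM MgCl2, 0.05% BSA, 1 mM DTT. OMFP (added at 50 uM) then reacted 10 min; fluorescence read at 485/525 nm.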
# * marks the source's active call; other numbers are inactive results; ? = inconclusive; . = no result given. This is a sample that favours compounds with a hit; in the whole collection about 0.58% have one here. Unless noted, calls follow the shape of the dose curve; as a rule, active = well fitted curve in the direction sought with a large enough effect; inconclusive = small, poorly fitted or top-dose-only effect, or another doubt; inactive = no such curve, though single readings can be large; an effect the other way counts as inactive or inconclusive.
SMILES,Six1-Eya2 inh,CtBP-E1A blk,Glioma ERSR ind,Eya2 inh
O=C(Oc1c(CN2CCOCC2)cc(Cl)c2cccnc12)c1cccs1,-84.4*,-85.9*,-4.0%,5.0%
Clc1ccc(CSc2ccc(-c3ccccn3)nn2)cc1,?,-19.7,2.8%,7.3%
COc1cc(=O)n2c(c1C(=O)N(C)Cc1nonc1C)CCN(Cc1cc(C)c(C)cc1C)CC2,.,.,-2.6%,.
O=C(NNC(=O)C1CC1)c1ccccc1[N+](=O)[O-],2.9,9.4,-1.5%,-9.9%
COc1cc(NC(=O)c2cccs2)c(OC)cc1NC(=O)Cc1ccccc1,-80.6*,-6.0,-4.0%,0.9%
Nc1ccc(Br)c2c1C(=O)c1ccccc1C2=O,?,-75.2*,-1.9%,-6.1%
O=C(Oc1c(CN2CCOCC2)cc(Cl)c2cccnc12)c1ccccc1Cl,-93.2*,-91.2*,-4.0%,-11.0%
O=S(=O)(Nc1cccc2cccnc12)c1ccc(S(=O)(=O)N2CCCC2)cc1,-75.7*,-90.3*,?,-14.5%
CCCNC(=O)c1ccc2c(=O)c(O)c(-c3ccc(C)cc3)[nH]c2c1,-0.5,0.2,-6.2%,1.5%
CCn1c(-c2ccccc2F)nc2cc(NC(C)=O)cc(C(=O)N(C)Cc3cn(C)nc3C)c21,.,.,-4.8%,.
CCCc1nc2cccnc2n1C1CCN(C(=O)CC2NC(=O)c3ccccc32)CC1 (centres undefined),.,.,4.3%,.
Cc1ccc(CNC(=O)CCc2cn(Cc3ccc(C)cc3)c3ccccc23)cc1,.,.,-4.2%,.
CC(Oc1ccccc1)C(=O)Nc1nc(-c2ccncc2)cs1 (centres undefined),11.1,-6.0,2.0%,-7.1%
O=C(NNC(=O)c1ccccc1[N+](=O)[O-])c1ccccn1,-77.2*,1.6,-1.5%,-0.7%
Cc1cc(NS(=O)(=O)c2ccc(NC(=O)c3cnc(Cl)c(Cl)c3)cc2)nc(C)n1,-90.8*,.,-0.9%,-8.8%
O=C(NN=Cc1ccc(O)cc1O)c1ccccc1NS(=O)(=O)c1cccs1,?,-80.0*,-3.4%,7.1%
O=C(CSc1n[nH]c(-c2ccccn2)n1)Nc1ccc(F)cc1,?,-94.8*,-0.4%,-7.3%
C/C(=N\NC(=O)c1ccncc1)c1cc2ccccc2oc1=O,-80.0*,-4.6,-0.9%,0.7%
NC(CO)c1csc(Nc2ccc(C(F)(F)F)cn2)n1 (centres undefined),?,-73.8*,-0.2%,.
C=C1C[C@@H]2[C@H]3CCC4=CC(=O)C=C[C@]4(C)[C@@]3(F)[C@@H](O)C[C@]2(C)[C@]1(O)C(=O)COC(C)=O,.,.,-2.0%,.
COc1ccc(CCNc2nc(-c3ccccn3)cs2)cc1OC,-78.8*,.,-2.1%,-2.0%
COc1ccc(/C=N/Nc2nnc(Cc3ccccc3)c(=O)[nH]2)cc1OC,-65.9*,?,11.5%,-1.8%
COc1ccc(N2CC(C(=O)N/N=C/c3c[nH]c4ccccc34)CC2=O)cc1 (centres undefined),-2.9,-11.8,0.8%,-6.8%
CC(=O)N/N=C/c1cc(C)n(-c2ccc(Br)cc2)c1C,-19.5,4.4,-4.2%,-5.9%
CNc1cc(C(F)(F)F)nc(-c2ccccn2)n1,-2.3,-3.0,-0.3%,-15.1%
SMILES,Six1-Eya2 inh,CtBP-E1A blk,Glioma ERSR ind,Eya2 inh
CC(C)CC(N)c1csc(Nc2ccccn2)n1 (centres undefined),-83.3*,-89.2*,-2.7%,.
Nc1[nH]n(-c2ccccc2)c(=O)c1N=Nc1ccc2c(c1)OCCO2,-68.7*,-0.1,-8.0%,-14.8%
CC(C)(C)n1ncc2c(=O)n(Cc3cccc(Cl)c3Cl)cnc21,.,.,-3.2%,.
Cc1ccc(C2=C(O)C(=O)C(c3ccc(C)cc3)=C(O)C2=O)cc1,-4.0,0.8,-1.3%,.
Oc1c(Br)cc(Br)cc1/C=N/Nc1ccc(Cl)nn1,-22.3,-18.4,-6.3%,-7.4%
CCOC(=O)C(C)Sc1nc(-c2ccccn2)ncc1OC (centres undefined),-91.1*,.,-2.0%,-12.8%
O=C(Nc1cc(C(=O)NC2CCOCC2)c2c(c1)ncn2C1CCCC1)c1ccccc1,.,.,-2.3%,.
CCOc1ccc(C2C3=C(Nc4nc(N)[nH]c(=O)c42)c2ccccc2C3=O)cc1 (centres undefined),-71.6*,-4.4,-1.8%,-18.4%
NC(=S)NNc1cccc2cccnc12,-92.4*,-91.6*,-3.2%,3.0%
